Structures are written as SMILES. The panel holds about 83,000 compounds, 20% with a hit somewhere; the sample as a whole holds those more often.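 A percent growth of 40 corresponds to 60% growth inhibition; 0 means no net growth; -100 means all cells died. Active threshold: below 10.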 Active and inactive are the calls of the source.

The first assay has as its system NCI-H522 lung. In words: NCI-60 one-dose screen, 48 h (100 = growth as untreated, 0 = no growth, -100 = all killed). As to conditions: 10 µM unless noted.
Consider `COc1ccc(S(=O)(=O)N2CCCCC2)cc1NC(=O)c1[nH]c(C)c2c1CCCCC2=O`, for which the growth was 7.18% (active).
On the same count and under the same terms, the figure for `Oc1ccccc1-c1nnc(CNc2ccc(Cl)cc2)o1` is 25.9% (inactive).
For the molecule `CCN=C1C=CC(=C(c2ccc(N)cc2)c2ccc(N(CC)CC)c(C)c2)C=C1`, the growth was -5.45% (active).
The same measure, in the same setting: under `COc1ccc(S(=O)(=O)N2CC3(COC3)C2)cc1NC(=O)c1[nH]c(C)c2c1CCCCC2=O` stands 32.3% (inactive); under `Cc1ccc(C2=NN3C(C2)c2cc(Br)ccc2OC32CCN(Cc3ccccc3)CC2)o1` (stereo unspecified), 89.1% (inactive).
As to `Oc1cccc2ccc(N/N=C/c3cc(CN4CCOCC4)c(O)c4ncccc34)nc12`, the growth is -13.7% (active).
Same read-out and setting: under `CC/C=C\C[C@H](O)C/C=C1/C(=O)C=C[C@@]1(C)C/C=C\CCCC(=O)OC` stands 81.2% (inactive); under `N#CCCN=Nc1c(O)[nH]c2ccc([N+](=O)[O-])cc12`, 78.8% (inactive).
The same measure, in the same setting: under `O=C(N/N=C/c1ccccc1O)c1ccccc1Nc1ccnc(C(F)(F)F)c1` stands 24% (inactive); under `COc1ccc(C2C(C#N)=C(N)Oc3n[nH]c(-c4cccs4)c32)cc1I` (stereo unspecified), 83.2% (inactive).
Still for that read-out and setting: the figure for `O=S(=O)(Nc1ccc(OC(F)F)cc1)c1ccc(-c2cnc(C3CC3)o2)cc1` is 43% (inactive); for `O=C1C=C(OCC=C(Cl)Cl)C(=O)c2ccccc21` it is 51.8% (inactive); for `Cc1cc(C)nc(SC2=C(Nc3ccc(O)cc3)C(=O)N(Cc3ccccc3)C2=O)n1` it is 78.3% [40 µM] (inactive).
As to `Cc1cc2nc(NC(=O)CN3CCN(CCN4C(=O)c5cccc6cccc(c56)C4=O)CC3)sc2cc1C`, the growth is 87.3% (inactive).
Same read-out and setting: the figure for `Cc1ccc2c(C(C[N+](=O)[O-])c3ccccc3F)c(-c3ccccc3)[nH]c2c1` (stereo unspecified) is -17.2% (active); for `CCc1nc(N)nc(N)c1C#CC(C)c1ccc(-c2ccncc2)cc1Cl` (stereo unspecified) it is -9.46% (active); for `Cc1ccc(NC(=O)C2CCC(CN3CCN(C)CC3)CC2)cc1Nc1nccc(-c2cccnc2)n1` (stereo unspecified) it is 129% (inactive).
Still for that read-out and setting: under `CC/C=C\C[C@H]1C/C=C2/C(=O)C=C[C@H]2C/C=C\CCCC(=O)O1` stands -17.7% (active).
Same read-out and setting: the figure for `Cc1ccc(-c2onc3c(=O)[nH]nc(-c4ccccc4)c23)cc1` is -19.5% (active); for `O=c1ccccc(-c2ccc(-c3ccco3)cc2)c1O` it is 27.3% (inactive).
With `COc1ccc(-c2cc(Nc3ccnc(N4CCOCC4)n3)on2)cc1`, the growth was 4.99% (active).
In the case of `Cc1ccccc1COc1ccc(-c2ccnn2-c2ccc(Cl)cc2)cc1`, the growth was 29.1% (inactive).
On the same count and under the same terms, the figure for `COc1ccc(/C=N/C2=C(C#N)C(c3ccc(N(C)C)cc3)c3ccc4ccccc4c3O2)cc1` (stereo unspecified) is 26.1% (inactive); for `c1ccc(CCNc2ncnc3[nH]ncc23)cc1` it is 85.5% (inactive).
For the molecule `CN1CCN(CCCOc2cccc3nc(Nc4ccc(Cl)c(F)c4)ccc23)CC1`, the growth is 29.8% (inactive).
Still for that read-out and setting: the figure for `FC(F)(F)c1[nH]ncc1-c1nc2ccc3n[nH]c(C#Cc4cccnc4)c3c2c2c1CCCC2` is 28.7% (inactive).
Still for that read-out and setting: the figure for `CCOc1nc(-c2ccccc2)cc2c(O)c(C(=O)O)[nH]c(=O)c12` is 136% (inactive); for `CCCCn1cnc2c(Sc3c([N+](=O)[O-])ncn3C)nc(N)nc21` it is 97.3% (inactive).
Still for that read-out and setting: under `COc1cc2c(cc1-c1c(C)noc1C)ncc1nc(C3CCCC3)n([C@H](C)COC(F)F)c12` stands 22.6% (inactive); under `CN1CCN(CCCOc2cccc3nc(Nc4cc(Cl)cc(Cl)c4)ccc23)CC1`, -18.3% (active); under `COc1ccc(CCNc2nc3c(c(=O)n(Cc4ccc(Br)cc4)c(=O)n3C)n2C)cc1OC`, 84.2% (inactive).
For `O=C(/C=C/c1cc(CN2CCOCC2)c(O)c2ncccc12)c1cc(CN2CCOCC2)c(O)c2ncccc12`, the growth was 14.4% (inactive).
Still for that read-out and setting: under `Nc1nc2ccc3[nH]ncc3c2c2c1CCCC2` stands -1.98% (active); under `C#CCOc1ccc2ncnc(N3CCC(NC(=O)CCl)CC3)c2c1`, 55.6% [8.25 µM] (inactive); under `CC1=C(O)C(=O)C(C(C#N)(C#N)C(C#N)C#N)C1` (stereo unspecified), 85.8% (inactive).
The same measure, in the same setting: the figure for `COc1ccc(CN2c3ccccc3Oc3ccccc32)cc1O` is -33.2% (active); for `CN1CCN(c2ccc(Nc3c4ccccc4nc4ccccc34)cc2)CC1` it is 99.7% (inactive).
The same measure, in the same setting: under `CCCCC(=O)OCC1OC(n2cnc3c(=S)nc[nH]c32)C(OC(=O)CCCC)C1OC(=O)CCCC` (stereo unspecified) stands 34.5% (inactive).

Another assay has as its system A549/ATCC NSCLC. The assay is described as above. The following applies: 10 µM unless noted.
Take `COc1ccc(S(=O)(=O)N2CCCCC2)cc1NC(=O)c1[nH]c(C)c2c1CCCCC2=O`: the growth is 28.2% (inactive).
For the molecule `Oc1ccccc1-c1nnc(CNc2ccc(Cl)cc2)o1`, the growth was 20.9% (inactive).
For the molecule `CCN=C1C=CC(=C(c2ccc(N)cc2)c2ccc(N(CC)CC)c(C)c2)C=C1`, the growth was 10.3% (inactive).
With `COc1ccc(S(=O)(=O)N2CC3(COC3)C2)cc1NC(=O)c1[nH]c(C)c2c1CCCCC2=O`, the growth is 62.6% (inactive).
`Cc1ccc(C2=NN3C(C2)c2cc(Br)ccc2OC32CCN(Cc3ccccc3)CC2)o1` (stereo unspecified): the growth was 96.3% (inactive).
Same read-out and setting: the figure for `Oc1cccc2ccc(N/N=C/c3cc(CN4CCOCC4)c(O)c4ncccc34)nc12` is 5.15% (active); for `CC/C=C\C[C@H](O)C/C=C1/C(=O)C=C[C@@]1(C)C/C=C\CCCC(=O)OC` it is 88.6% (inactive); for `N#CCCN=Nc1c(O)[nH]c2ccc([N+](=O)[O-])cc12` it is 114% (inactive).
Still for that read-out and setting: under `O=C(N/N=C/c1ccccc1O)c1ccccc1Nc1ccnc(C(F)(F)F)c1` stands 10.4% (inactive); under `COc1ccc(C2C(C#N)=C(N)Oc3n[nH]c(-c4cccs4)c32)cc1I` (stereo unspecified), 87.1% (inactive); under `O=S(=O)(Nc1ccc(OC(F)F)cc1)c1ccc(-c2cnc(C3CC3)o2)cc1`, 60.4% (inactive).
The same measure, in the same setting: under `O=C1C=C(OCC=C(Cl)Cl)C(=O)c2ccccc21` stands 91.3% (inactive); under `Cc1cc(C)nc(SC2=C(Nc3ccc(O)cc3)C(=O)N(Cc3ccccc3)C2=O)n1`, 63% [40 µM] (inactive); under `Cc1cc2nc(NC(=O)CN3CCN(CCN4C(=O)c5cccc6cccc(c56)C4=O)CC3)sc2cc1C`, 70.3% (inactive).
Turning to `Cc1ccc2c(C(C[N+](=O)[O-])c3ccccc3F)c(-c3ccccc3)[nH]c2c1` (stereo unspecified), the growth was 35.2% (inactive).
Still for that read-out and setting: the figure for `CCc1nc(N)nc(N)c1C#CC(C)c1ccc(-c2ccncc2)cc1Cl` (stereo unspecified) is 9.61% (active); for `Cc1ccc(NC(=O)C2CCC(CN3CCN(C)CC3)CC2)cc1Nc1nccc(-c2cccnc2)n1` (stereo unspecified) it is 114% (inactive).
The same measure, in the same setting: the figure for `CC/C=C\C[C@H]1C/C=C2/C(=O)C=C[C@H]2C/C=C\CCCC(=O)O1` is 29.5% (inactive); for `Cc1ccc(-c2onc3c(=O)[nH]nc(-c4ccccc4)c23)cc1` it is 31.5% (inactive); for `O=c1ccccc(-c2ccc(-c3ccco3)cc2)c1O` it is 13.3% (inactive).
Same read-out and setting: the figure for `COc1ccc(-c2cc(Nc3ccnc(N4CCOCC4)n3)on2)cc1` is 30.4% (inactive); for `Cc1ccccc1COc1ccc(-c2ccnn2-c2ccc(Cl)cc2)cc1` it is 49.6% (inactive).
`COc1ccc(/C=N/C2=C(C#N)C(c3ccc(N(C)C)cc3)c3ccc4ccccc4c3O2)cc1` (stereo unspecified): the growth was 64.9% (inactive).
For `c1ccc(CCNc2ncnc3[nH]ncc23)cc1`, the growth was 92.4% (inactive).
On the same count and under the same terms, under `CN1CCN(CCCOc2cccc3nc(Nc4ccc(Cl)c(F)c4)ccc23)CC1` stands 40.1% (inactive); under `FC(F)(F)c1[nH]ncc1-c1nc2ccc3n[nH]c(C#Cc4cccnc4)c3c2c2c1CCCC2`, 27% (inactive).
On the same count and under the same terms, under `CCOc1nc(-c2ccccc2)cc2c(O)c(C(=O)O)[nH]c(=O)c12` stands 108% (inactive); under `CCCCn1cnc2c(Sc3c([N+](=O)[O-])ncn3C)nc(N)nc21`, 88.2% (inactive); under `COc1cc2c(cc1-c1c(C)noc1C)ncc1nc(C3CCCC3)n([C@H](C)COC(F)F)c12`, 31.6% (inactive).
Same read-out and setting: under `CN1CCN(CCCOc2cccc3nc(Nc4cc(Cl)cc(Cl)c4)ccc23)CC1` stands 0.988% (active); under `COc1ccc(CCNc2nc3c(c(=O)n(Cc4ccc(Br)cc4)c(=O)n3C)n2C)cc1OC`, 90% (inactive).
Take `O=C(/C=C/c1cc(CN2CCOCC2)c(O)c2ncccc12)c1cc(CN2CCOCC2)c(O)c2ncccc12`: the growth is 2.72% (active).
Still for that read-out and setting: under `Nc1nc2ccc3[nH]ncc3c2c2c1CCCC2` stands 8.61% (active); under `C#CCOc1ccc2ncnc(N3CCC(NC(=O)CCl)CC3)c2c1`, 75.7% [8.25 µM] (inactive); under `CC1=C(O)C(=O)C(C(C#N)(C#N)C(C#N)C#N)C1` (stereo unspecified), 101% (inactive).
The same measure, in the same setting: under `COc1ccc(CN2c3ccccc3Oc3ccccc32)cc1O` stands 37.6% (inactive).
On to `CN1CCN(c2ccc(Nc3c4ccccc4nc4ccccc34)cc2)CC1`, for which the growth is 98.2% (inactive).
Turning to `CCCCC(=O)OCC1OC(n2cnc3c(=S)nc[nH]c32)C(OC(=O)CCCC)C1OC(=O)CCCC` (stereo unspecified), the growth is 39.8% (inactive).

(Values after PubChem BioAssay (NCI).)
